High-throughput results from PubChem BioAssay.
Sfp PPTase inh: qHTS Assay for Inhibitors of Bacillus subtilis Sfp phosphopantetheinyl transferase (PPTase) | Biochemical Sfp PPTase activity, qHTS | Potency, µM, for inactives: largest response in the series, negative = inhibition, actives largely listed as inhibitors | hit rate 3.5% among 310,000 | AID 1490, 2009;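 further: the enzyme is Sfp with the accession as filed and its product quenches rhodamine fluorescence; 0% = enzyme reaction without inhibitor and -100% = no enzyme wells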
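After 15 min at room temperature with compound, 15 nM Sfp received 5 uM rhodamine-CoA plus 12.5 uM BHQ-2-ybbR (50 mM Hepes pH 7.6, 10 mM MgCl2). Rate came from the fluorescence difference over 30 min, ex 525/em 598 nm.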
PLK1 PBD block: qHTS for Inhibitors of PLK1-PDB (polo-like kinase 1 - polo-box domain): Primary Screen; Plk1 PBD binding of FITC phosphopeptide, fluorescence polarization; AID 720504, 2013; hit rate 2.8% among 360,000; Serine/threonine-protein kinase PLK1 (Homo sapiens), P53350; Potency, µM, without a hit: max response, negative = inhibition, actives largely listed as inhibitors; further: series mostly up to about 57 µM; nearly all actives have a fitted effect of over 65% in size
Target sequence (P53350 whole entry, looked up, the tested form may be a part): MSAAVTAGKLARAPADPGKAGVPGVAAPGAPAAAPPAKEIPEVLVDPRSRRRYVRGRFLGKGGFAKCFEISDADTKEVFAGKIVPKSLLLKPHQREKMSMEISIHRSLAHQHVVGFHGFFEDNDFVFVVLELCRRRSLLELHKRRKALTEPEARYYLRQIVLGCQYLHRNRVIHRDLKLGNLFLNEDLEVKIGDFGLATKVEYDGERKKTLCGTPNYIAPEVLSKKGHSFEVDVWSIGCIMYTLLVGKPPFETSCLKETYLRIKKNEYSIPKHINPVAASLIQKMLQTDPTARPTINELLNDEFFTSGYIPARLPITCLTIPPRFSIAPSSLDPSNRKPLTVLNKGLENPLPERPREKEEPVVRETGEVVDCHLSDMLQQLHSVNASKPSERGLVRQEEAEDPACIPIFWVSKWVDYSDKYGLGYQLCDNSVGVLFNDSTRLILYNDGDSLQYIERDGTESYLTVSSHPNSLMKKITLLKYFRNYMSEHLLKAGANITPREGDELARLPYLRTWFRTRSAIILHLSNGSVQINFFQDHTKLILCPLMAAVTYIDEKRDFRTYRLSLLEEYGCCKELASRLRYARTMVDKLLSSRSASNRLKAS
ALDH1A1 inh: qHTS Assay for Inhibitors of Aldehyde Dehydrogenase 1 (ALDH1A1); Purified ALDH1A1, NADH fluorescence, propionaldehyde substrate; Potency, µM (doses to about 75.3 µM), without a hit: at the highest dose activity, negative = inhibition, actives largely listed as inhibitors; hit rate 7.3% among 220,000; Aldehyde dehydrogenase 1A1 (Homo sapiens), P00352; active means well fitted inhibition curve with a large enough effect, not every such curve was filed as active; inconclusive means small, poorly fitted or top-dose-only effect, or another doubt; inactive means no such curve, though single readings can be large or run the other way;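 further: plate controls were no enzyme wells and a reference inhibitor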
VP16 counter: VP16 counterscreen qHTS for inhibitors of ROR gamma transcriptional activity; Potency, µM (top dose mostly 53.6 µM), for the others: at the top dose activity, negative = inhibition, hits mostly inhibitors; Drosophila S2 Gal4-VP16 UAS-luciferase, luminescence, 20 h; hit rate 3.5% among 310,000;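 further: Gal4-VP16 expression switched on by copper sulfate through the metallothionein promoter; nearly all actives have a fitted effect of over 50% in size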
RORg inh: qHTS for inhibitors of ROR gamma transcriptional activity | AID 2551, 2010 | hit rate 5.4% among 310,000 | Nuclear receptor ROR-gamma (Mus musculus), P51450 | Potency, µM (titrated, usually from 53.6 µM), without a hit: top-dose activity change, negative = inhibition, hits mostly inhibitors | Drosophila S2 Gal4-RORgamma UAS-luciferase reporter, 20 h; further: nearly all actives have a fitted effect of over 60% in size
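Drosophila Schneider cells stably carrying a metallothionein-driven Gal4 DBD–ROR gamma fusion and a UAS-Photinus luciferase reporter were exposed to compound for 1 hr, then induced with copper sulfate (700 uM final) for 20 hr at ambient temperature before luminescence reading.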
* hit, by the source's call; ? = inconclusive; . = not tested or not shown; [ ] = remark or other dose. The list is not random: actives were taken first. Their share in the collection is about 12%. Unless noted, the call rests on the fitted dose curve; in most records, active means well fitted curve in the direction sought with a large enough effect; inconclusive means small, poorly fitted or top-dose-only effect, or another doubt; inactive means no such curve, though single readings can be large; an effect the other way counts as inactive or inconclusive. Unless noted, on the % scale 0 is the no-effect control and ±100 the full control effect; potency means the concentration at half of the fitted maximal effect.

SMILES	Sfp PPTase inh	PLK1 PBD block	ALDH1A1 inh	VP16 counter	RORg inh
C[C@H]1CN([C@@H](C)CO)C(=O)CCCn2cc(nn2)CO[C@@H]1CN(C)C(=O)Oc1ccccc1	.	-5%	.	.	.
CCCCn1nnnc1C(c1ccccc1)N1CCN(c2ncc(C(F)(F)F)cc2Cl)CC1 (stereo not drawn)	.	-4%	.	.	.
C=C(CC[C@@H](C)[C@H]1CCC2[C@]1(C)CC[C@]13C[C@@]14CCC(OC(=O)/C=C/c1ccc(O)c(OC)c1)C(C)(C)[C@@H]4CC[C@@]23C)C(C)C (stereo partly drawn)	64%	.	.	-7%	-26%
O=C1c2ccccc2C(=O)N1c1cccc(-c2csc(Nc3ccc4c(c3)OCO4)n2)c1	?	.	7.1µM*	4%	?
CN(C)C=O	.	.	15%	7%	-11%
CN1CCN(c2nc(-c3ccc4c(c3)OCO4)nc3ccccc23)CC1	12%	.	?	-4%	-20%
Cn1cc(-c2nc3cnc(N4CCNCC4)nc3n(C)c2=O)c2ccccc21	-8%	.	-8%	11µM*	10µM*
COCCNC(=S)NN=C1CCC(c2ccccc2)CC1 (stereo not drawn)	-13%	-1%	?	1%	-1%
CC1CC(C)CN(C(=O)CNS(=O)(=O)c2ccc(Br)s2)C1 (stereo not drawn)	2%	-7%	-2%	0%	22%
COc1ccc(NC(=O)NNS(=O)(=O)c2ccc(Br)cc2)cc1	10%	-15%	.	-10%	-33%
CC(=O)NC(=C(Cl)Cl)S(=O)(=O)c1ccccc1	1%	-10%	-5%	?	13µM*
CC1CCN(c2nc(-c3cccnc3)nc3scc(-c4ccccc4)c23)CC1	5%	1%	3%	?	46%
C=CCn1c(NC(=O)c2ccco2)nc2ccccc21	10%	-6%	.	3.5µM*	4µM*
COC(=O)[C@@]1(Cc2ccccc2-c2ccco2)C=C[C@H](C)[C@@H](c2ccccc2)N1C(=O)C(F)(F)F	?	.	1%	0%	?
COc1ccc(N/C(C)=C/C(=O)c2ccccc2)cc1	3%	-11%	-3%	?	10%
Cn1cc(C=O)c2cc(F)ccc21	4%	-2%	2.2µM*	7%	-11%
O=C(O)C(Cc1cn[nH]n1)=NO	79µM*	0%	.	4%	-7%
C=CCN=C1N[C@@H](c2ccc(Br)cc2)C(C(=O)OC)=C(C)N1Cc1ccccc1	-10%	.	.	-14%	29%
CCN=c1scc(C)n1/N=C/c1cc(Br)c(O)c(Br)c1	?	?	?	4%	-22%
CC(=O)Nc1ccc(NC2=C/C(=N/S(=O)(=O)c3cccs3)c3ccccc3C2=O)cc1	-7%	-10%	8%	5µM*	7.1µM*
Oc1ccc(Cc2ccccc2)c2cccnc12	.	-14%	.	.	.
CC#CCN1c2ccccc2[C@]23C[C@@H](C(=O)OC)N(S(=O)(=O)c4ccc(OC)cc4)C2=NC(C(=O)OC)=C(C(=O)OC)[C@H]13	-2%	.	-8%[13.5 µM]	.	.
COc1cc(O)c(C(CC(=O)N2CCCC(C)C2)c2ccc(N(C)C)cc2)c(OC)c1 (stereo not drawn)	0%	-12%	.	-9%	2µM*
O=C(Cc1ccccc1)Nc1cccc(C(=O)O)c1O	13%	-18%	?	10µM*	-31%
O=C(CNC(=O)N1CC(=O)Nc2ccccc21)Nc1ccc(Cl)cc1Cl	.	-4%	.	.	.
SMILES	Sfp PPTase inh	PLK1 PBD block	ALDH1A1 inh	VP16 counter	RORg inh
O=C(O)CCCC/C=C\C[C@@H](O)/C=C/C=C/C=C\[C@@H](O)CCCC(=O)O	-13%	.	10%	4%	17%
COc1ccc(C(=O)CC(=O)c2ccccc2O)cc1OC	2%	-5%	?	6%[10 µM]	7.1µM*
Cc1ccc(-n2c(CCc3ccccc3)nnc2SCC(=O)NCc2ccccc2)cc1C	-3%	1%	?	?	?
C=CCc1cccc(/C=N/NC(=O)CCC(=O)Nc2ccc(F)cc2)c1O	-17%	-16%	1%	1µM*	1µM*
COCCN(C(=O)CCc1ccc(OC)cc1)c1nnc(-c2ccncc2)s1	-27%	-4%	22µM*	3%	41%
Cc1cccn2c(=O)c3cc(C(=O)NC4CCCCC4)c(=N)n(Cc4ccccc4)c3nc12	28µM*	2%	.	4%	26%
CC(C)(C)c1ccc(-c2nnc3sc(-c4ccccn4)nn23)cc1	45µM*	21µM*	?	-28%	?
O=C(CCN1CCOCC1)Nc1ccc(F)cc1F	.	.	2%[13.5 µM]	.	.
Cc1c(C(=O)NCCC#N)sc(=O)n1Cc1ccccc1F	.	2%	.	.	.
O=c1c(C(c2ccc(O)cc2)c2c(O)nc3n(c2=O)CCCS3)c(O)nc2n1CCCS2	25µM*	12µM*	?	2%	0%
Cc1c(Cl)cccc1NC(=S)NCc1cccs1	4%	-13%	?	7.1µM*	4.5µM*
COC(=O)c1c(C)oc2c1cc(NS(=O)(=O)c1cccs1)c1ccccc12	-14%	-20%	7.9µM*	10%	?
CCSC1=N/C(=C\c2ccc(C)s2)C(=O)S1	?	-6%	?	-12%	-23%
O=C(c1nnsc1S(=O)(=O)c1ccc(Cl)cc1)N1CCOCC1	16%	?	2.8µM*	10µM*	2.8µM*
CCOCCCNC(=O)Cn1cnc2c(cnn2-c2ccc(OC)cc2)c1=O	12%	27µM*	.	-5%	-34%
COc1ccc(/C=N\NC(=O)c2cccc([N+](=O)[O-])c2)cc1Cn1cc([N+](=O)[O-])cn1	2%	.	20µM*	-9%	-18%
Oc1ccc(COCc2ccccc2)c2cccnc12	24%	-27%	?	?	0.56µM*
CCNc1ncc2nc(C)c(=O)n(Cc3cccc(OC)c3)c2n1	10%	.	?	0%	?
Nc1nonc1-c1nc2ccccc2n1CC(=O)O	8%	-10%	-7%	-2%	-27%
CCOc1ccccc1-c1nnc2n1N=C(c1ccc(OC)c(OC)c1)CS2	-25%	.	.	0%	-14%
CCCCOC(=O)c1ccc(NC(=O)CSCc2n[nH]c(=O)[nH]2)cc1	6%	-6%	13µM*	-11%	?
COC(=O)c1ccc(N2CCN(C)CC2)c(NC(=O)COc2ccccc2Cl)c1	10%	-3%	.	3%	-5%
CCOC(=O)c1ccc(NC(=O)c2ccco2)cc1	17%	-3%	.	?	25%
COc1cc(N=Nc2ccc(Br)cc2)cc(C=O)c1O	.	27µM*	.	.	.
COc1ccccc1NC(=O)NCCN1CCNC1=O	5%	2%	2%	3%	5%
Cc1ccn2cc(-c3ccc(Br)cc3)nc2c1	3%	-13%	.	?	8.9µM*
COc1ccc2nc(SCCC(=O)O)cc(C)c2c1	4%	1%	.	4%	0%
